# nsP2pro inh – CHIKV nsP2 protease inhibition, primary qHTS | Q8JUX6 | FRET peptide cleavage, nsP2pro, fluorescence 1 h | Potency, µM (series often up to 24.9 µM), inactives show at the top dose activity change, negative = inhibition, most hits filed as inhibitors | 31,000 compounds, 1.1% hits | AID 1964107; note: nearly all actives have a fitted effect of over 60% in size
#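 Recombinant nsP2pro (150 nM) was preincubated with compound 15 min at room temperature in 10 mM Tris-HCl pH 8.0, 0.01% Tween 20. Peptide 2 FRET substrate (2.5 uM) was then added and fluorescence read after 1 h. Seven-point series, up to 25 uM.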
# CHIKV nsP2 cell – secondary cell-based test for CHIKV nsP2 protease inhibitors; 450 compounds, 10% hits; shares compounds with nsP2pro inh; cell-based CHIKV nsP2 protease reporter assay; Potency, µM (highest dose often 51.1 µM), for inactives: top-dose activity change, negative = inhibition, most hits filed as inhibitors; note: nearly all actives have a fitted effect of over 70% in size
# NSP2 full ctr – inhibits full-length CHIKV NSP2 enzyme | shares compounds with nsP2pro inh | Full-length CHIKV NSP2 protease enzymatic counterscreen | Potency, µM (titrated, usually from 50.7 µM), for the others: at the top dose activity change, negative = inhibition, usual class: inhibitors | 410 compounds, 39% hits | AID 1964101; note: nearly all actives have a fitted effect of over 65% in size
# Furin counter – selectivity counter-screen for CHIKV nsP2 protease inhibitors: human furin; shares compounds with nsP2pro inh; Potency, µM (doses to about 50.6 µM), without a hit: at the top dose activity change, negative = inhibition, actives largely listed as inhibitors; AID 1964102; 410 compounds, 6% hits; Recombinant human furin enzymatic counterscreen, fluorogenic substrate
# Target sequence (P09958 whole entry, looked up): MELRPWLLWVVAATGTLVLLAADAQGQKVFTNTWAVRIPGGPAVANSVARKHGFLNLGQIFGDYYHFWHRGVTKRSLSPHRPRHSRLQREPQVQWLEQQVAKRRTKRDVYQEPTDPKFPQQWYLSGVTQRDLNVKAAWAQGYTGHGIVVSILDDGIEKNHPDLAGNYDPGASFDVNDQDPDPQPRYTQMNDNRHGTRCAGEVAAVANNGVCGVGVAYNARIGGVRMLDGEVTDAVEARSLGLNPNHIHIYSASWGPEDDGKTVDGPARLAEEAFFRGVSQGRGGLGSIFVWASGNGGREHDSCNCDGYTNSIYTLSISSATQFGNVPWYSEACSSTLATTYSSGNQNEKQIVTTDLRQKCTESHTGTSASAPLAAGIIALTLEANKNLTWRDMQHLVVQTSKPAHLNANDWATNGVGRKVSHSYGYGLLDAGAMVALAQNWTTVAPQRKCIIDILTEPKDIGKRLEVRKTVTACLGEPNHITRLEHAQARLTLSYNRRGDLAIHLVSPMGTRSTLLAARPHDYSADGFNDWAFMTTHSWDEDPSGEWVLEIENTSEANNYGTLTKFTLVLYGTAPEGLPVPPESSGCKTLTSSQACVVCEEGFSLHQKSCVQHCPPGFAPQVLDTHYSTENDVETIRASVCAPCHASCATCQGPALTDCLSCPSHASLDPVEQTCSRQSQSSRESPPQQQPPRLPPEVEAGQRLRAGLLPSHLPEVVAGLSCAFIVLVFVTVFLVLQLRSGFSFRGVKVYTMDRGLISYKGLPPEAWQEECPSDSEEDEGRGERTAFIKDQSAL
# nsP2 NS23 pep – blocks CHIKV nsP2 protease cleavage of endogenous NS2/3 peptide; AID 1964103; Potency, µM (series often up to 51 µM), inactives show at the top dose activity change, negative = inhibition, most hits filed as inhibitors; Purified CHIKV nsP2 protease, endogenous NS2/3 peptide cleavage; 410 compounds, 34% hits; shares compounds with nsP2pro inh; note: nearly all actives have a fitted effect of over 55% in size
# Papain counter – selectivity counter-screen for CHIKV nsP2 protease inhibitors: papain; shares compounds with nsP2pro inh; purified papain protease activity, enzymatic inhibition; Potency, µM (titrated, usually from 51 µM), without a hit: at the highest dose activity change, negative = inhibition, actives largely listed as inhibitors; 410 compounds, 5% hits; AID 1964104
# nsP2pro conf qHTS – CHIKV nsP2 protease inhibition, confirmatory qHTS; 410 compounds, 43% hits; Potency, µM (titrated, usually from 25.5 µM), for the others: at the top dose activity change, negative = inhibition, most hits filed as inhibitors; shares compounds with nsP2pro inh; CHIKV nsP2 protease enzymatic activity, qHTS; AID 1964105; note: nearly all actives have a fitted effect of over 75% in size
# HCV NS3 4A cs – HCV NS3/4A protease inhibition, counterscreen; shares compounds with nsP2pro inh; HCV NS3/4A protease biochemical counterscreen; Potency, µM (doses to about 50.9 µM), hits mostly inhibitors; 410 compounds, 20% hits; AID 1964106; note: nearly all actives have a fitted effect of over 55% in size
# * hit, by the source's call; i = inactive; ? = inconclusive; ! = not confirmed by another sample; [ ] = another dose, or the depositor's remark. Only a selection was taken, and hits are over-represented in it overall. Calls come from the whole dose curve. % is set by controls: 0 for no effect and ±100 for the full control effect; potency is the fitted concentration of half-maximal effect.
SMILES,nsP2pro inh,others
CC1=CC(=O)c2ccccc2C1=O,?,CHIKV nsP2 cell=-11%;NSP2 full ctr=-14%;Furin counter=3%;nsP2 NS23 pep=?;Papain counter=-20%;nsP2pro conf qHTS=4%;HCV NS3 4A cs=i
COc1ccc(CNc2ccc(S(=O)(=O)Nc3nccs3)cc2)c(O)c1,-6%,
Cc1occc1-c1ccc2ncnc(NCCc3cnc[nH]3)c2c1,i,
N[C@H](CO)C(=O)O,-26%,
O=S(=O)(Nc1nc(CN2CCOCC2)nc2sc3c(c12)CCCC3)c1ccc2ccccc2c1,i,
O=C(Nc1ccc(N2CCOCC2)c(C(=O)O)c1)c1ccc(Br)cc1,3.5µM*,CHIKV nsP2 cell=11%;NSP2 full ctr=2.9µM*;Furin counter=?;nsP2 NS23 pep=6.5µM*;Papain counter=3%;nsP2pro conf qHTS=5.7µM*;HCV NS3 4A cs=1.6µM*
c1cncc(-c2ccc(CNc3nc(C4CCCC4)nc4ccccc34)cc2)c1,5%,
COc1cccc(NC(=S)N2CCN(c3ccc4ccccc4n3)CC2)n1,-14%,
c1cncc(-c2ccc(CNc3nc(-n4ccnc4)nc4ccccc34)cc2)c1,i,
COc1cccc(CNc2ccc(S(=O)(=O)Nc3cccc(N4CCNCC4)c3)cc2)c1O,-19%,
CCOC(=O)c1c2c3c(cccc3[nH]c1=O)C(=O)c1ccccc1-2,?,CHIKV nsP2 cell=6%;NSP2 full ctr=4%;Furin counter=-4%;nsP2 NS23 pep=i;Papain counter=-15%;nsP2pro conf qHTS=7%;HCV NS3 4A cs=i
C=CC(=O)N1CCC([C@@H]2CCNc3c(C(N)=O)c(-c4ccc(Oc5ccccc5)cc4)nn32)CC1,-5%,
CO[C@@H]1[C@H](C)OC(O[C@H]2CC(Oc3cc4cc5c(c(O)c4c(O)c3C)C(=O)[C@@H](OC3C[C@@H](OC4C[C@H](OC6C[C@](C)(O)[C@@H](OC(C)=O)[C@H](C)O6)[C@@H](O)[C@H](C)O4)[C@H](O)[C@@H](C)O3)[C@H]([C@@H](OC)C(=O)[C@@H](O)[C@H](C)O)C5)O[C@@H](C)[C@H]2OC(C)=O)C[C@@H]1O (stereo partly drawn),-11%,
O=S(=O)(Nc1ccccc1)c1ccc(NCc2ccc(Br)cc2O)cc1,-26%,
Cc1cccc(-n2cnc3cc(C(=O)N4CCCCCC4)ccc32)c1,-1%,
CC(C)n1nc(-c2ccc(NC(=O)Nc3cccc(C(F)(F)F)c3)cc2)c2c(N)ncnc21,-4%,
O=C1CCCC2=C1C(c1[nH]ncc1Cl)N=C(Nc1ccccc1)N2 (stereo not drawn),0%,
O=C(Nc1ccc(Cl)cc1)N1CCC(c2ccccc2)C1 (stereo not drawn),-10%,
CCCCCCCCCCCCCCCC(=O)OCC=C(C)C=CC=C(C)C=CC1=C(C)CCCC1(C)C,-16%,
CCCC(=O)OC[C@@H](OC(=O)CCC)[C@@H](OC(=O)CCC)[C@H](Cn1c2nc(=O)[nH]c(=O)c-2nc2cc(C)c(C)cc21)OC(=O)CCC,0.7µM*,CHIKV nsP2 cell=25%;NSP2 full ctr=17%;Furin counter=-12%;nsP2 NS23 pep=2%;Papain counter=?;nsP2pro conf qHTS=-4%;HCV NS3 4A cs=i
COc1ccc(-c2oc3c(CC=C(C)C)c(OC4OC(CO)C(O)C(O)C4O)cc(O)c3c(=O)c2OC2OC(C)C(O)C(O)C2O)cc1 (stereo not drawn),-6%,
C=C(C)C(=O)O[C@H]1C[C@@](C)(O)C2(O)CCC(C)(/C=C3/OC(=O)C(COC)=C31)O2 (stereo partly drawn),?,CHIKV nsP2 cell=?;NSP2 full ctr=?;Furin counter=-10%[33.5 µM];nsP2 NS23 pep=?;Papain counter=-9%[33.5 µM];nsP2pro conf qHTS=?;HCV NS3 4A cs=?
COCCNc1cc(-c2ccc3ccccc3n2)c2cc[nH]c2n1,-1%,
Cc1cc(C)c2[nH]c(C(=O)N(C)Cc3ccccc3-n3cccn3)c(C)c2c1,2%,
O=S(=O)(NCC1CN(CC2CC2)CC12CCCCC2)c1cccs1 (stereo not drawn),4%,
SMILES,nsP2pro inh,others
COc1ccc(/C=C/C(=O)O[C@H]2[C@@H]3C=CO[C@@H](O[C@@H]4O[C@H](CO)[C@@H](O)[C@H](O)[C@H]4O)[C@@H]3[C@@]3(CO)O[C@@H]23)cc1O,42%[10 µM],
FC(F)(F)c1cccc(N2CCN(C(=S)Nc3cccnc3)CC2)c1,-7%,
CC(C)CCNC(=O)[C@H](CC(C)C)NC(=O)[C@H]1O[C@@H]1C(=O)NCc1cccc(C#N)c1,2.5µM*,CHIKV nsP2 cell=?;NSP2 full ctr=6.5µM*;Furin counter=1%;nsP2 NS23 pep=5.8µM*;Papain counter=2.6µM*;nsP2pro conf qHTS=2.5µM*;HCV NS3 4A cs=i
c1ccc(CNc2ncc(-c3ccc(N4CCOCC4)cc3)c3c2OCC3)cc1,-9%[39.2 µM],
Cc1cc(C)cc(C(=O)Nc2cc(C(F)(F)F)ccc2N2CCN(c3ccccc3)CC2)c1,-17%,
C[C@@H]1C(=O)O[C@H]2CC34[C@H]5C[C@@H](C(C)(C)C)C36[C@@H](OC(=O)[C@@H]6O)OC4(C(=O)O5)[C@]21O (stereo partly drawn),-8%,
CNCC(=O)OCc1cccnc1N(C)C(=O)OC(C)[n+]1cnn(C[C@](O)(c2cc(F)ccc2F)[C@@H](C)c2nc(-c3ccc(C#N)cc3)cs2)c1 (stereo partly drawn),14%,
C=CC(=O)N1C/C(=C\c2ccc([N+](=O)[O-])cc2)C(=O)/C(=C/c2ccc([N+](=O)[O-])cc2)C1,3.5µM*!,CHIKV nsP2 cell=?;NSP2 full ctr=?;Furin counter=-14%;nsP2 NS23 pep=2.9µM*;Papain counter=-14%;nsP2pro conf qHTS=?;HCV NS3 4A cs=i
CN(C)Cc1nnc(C2CC(NC(=O)Cc3c(F)cccc3Cl)C2)n1C (stereo not drawn),-8%,
C=C(CO)C(=O)O[C@H]1CC(=C)[C@@H]2C[C@H](O)C(=C)[C@@H]2[C@H]2OC(=O)C(=C)[C@@H]21,4%,
Oc1cc(CNC(=S)/C=C/c2cc(O)c(O)c(Br)c2)cc(O)c1O,5.6µM*,CHIKV nsP2 cell=0.22µM*;NSP2 full ctr=15µM*;Furin counter=?;nsP2 NS23 pep=6.5µM*;Papain counter=?;nsP2pro conf qHTS=5µM*;HCV NS3 4A cs=3.7µM*
COc1ccc(-n2nc(C(=O)O)c(=O)n(C)c2=O)cc1,-24%,
C[C@H]1C[C@H]2[C@H]3CCC4=CC(=O)C=C[C@]4(C)[C@@]3(F)[C@@H](O)C[C@]2(C)[C@@]1(OC(=O)c1ccccc1)C(=O)CO,4%,
Cc1nnc(-c2sc(NC(=O)[C@H](C(C)C)n3c(=O)[nH]c4ccccc4c3=O)nc2C)o1,-12%,
Cc1ccc(S(=O)(=O)Nc2cnccc2C(=O)Nc2ccc(-n3cncn3)cc2)cc1,i,
COC(O)(CC(C)C)C1Oc2cc(C)[nH]c(=O)c2O1 (stereo not drawn),8.8µM*,CHIKV nsP2 cell=11%;NSP2 full ctr=-6%;Furin counter=-4%;nsP2 NS23 pep=1%;Papain counter=-3%;nsP2pro conf qHTS=-23%;HCV NS3 4A cs=i
CC1(C)CCC[C@@]2(C)[C@H]1[C@H](O)C=C1COC(=O)[C@@]12O,-13%,

# Assay outcomes deposited in PubChem BioAssay by National Center for Advancing Translational Sciences (NCATS).
